# Assay results: the supplement of paper PMC8728848
# Only a selection was taken, and the strongest signals are over-represented in it overall.
# B1: SUN4P (Saccharomyces cerevisiae), P53616 (protein)
# chain: MGSSHHHHHHSSGLVPRGSHNGSIYGDLADFSGPYEKFEDGTIPCGQFPSGQGVIPISWLDEGGWSGVENTDTSTGGSCKEGSYCSYACQPGMSKTQWPSDQPSDGRSIGGLLCKDGYLYRSNTDTDYLCEWGVDAAYVVSELSNDVAICLTDYPGTENMVIPTYVQAGDSLPLTVVDQDTYYTWQGLKTSAQYYVNNAGISVEDACVWGSSSSGVGNWAPLNFGAGSSDGVAYLSLIPNPNNGNALNFNVKIVAADDSSTVNGECIYENGSFSGGSDGCTVSVTAGKAKFVLYN
# Experiments:
# Assay in all cases: glycan array binding signal (z-score within array); higher = stronger binding
# Conditions in all cases: glycan notation: IUPAC condensed, linker removed; mutation: R276L
# [1] = target: Fuc(a1-2)Gal(b1-3)[Fuc(a1-4)]GlcNAc(b1-3)[Fuc(a1-3)[Gal(b1-4)]GlcNAc(b1-6)]Gal(b1-4)Glc
# Summary of the method: (§1)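 Glycan array binding is given as a within-array Z-score, which can be read as non-binding when negative. The arrays, 3228 of them, came from the Consortium for Functional Glycomics database and were retained only where the protein sequence was available. Z-scores were averaged across arrays of the same protein sequence at different concentrations or buffers and across linkers.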
# [2] = target: Fuc(a1-2)Gal(b1-3)[Fuc(a1-4)]GlcNAc(b1-3)[Gal(b1-4)GlcNAc(b1-6)]Gal(b1-4)Glc
# Summary of the method: as §1
# [3] = target: Fuc(a1-2)Gal(b1-4)GlcNAc(b1-2)Man(a1-3)[Fuc(a1-2)Gal(b1-4)GlcNAc(b1-2)Man(a1-6)]Man(b1-4)GlcNAc(b1-4)GlcNAc
# Summary of the method: as §1
# [4] = target: Fuc(a1-2)Gal(b1-4)GlcNAc(b1-3)GalNAc
# Summary of the method: as §1
# [5] = target: Fuc(a1-2)Gal(b1-4)GlcNAc(b1-3)[Fuc(a1-2)Gal(b1-4)GlcNAc(b1-6)]GalNAc
# Summary of the method: as §1
# [6] = target: Fuc(a1-2)Gal(b1-4)GlcNAc6S
# Summary of the method: as §1
# [7] = target: Fuc(a1-2)[GalNAc(a1-3)]Gal(b1-3)GalNAc(b1-3)Gal(a1-4)Gal(b1-4)Glc
# Summary of the method: as §1
# [8] = target: Fuc(a1-2)[GalNAc(a1-3)]Gal(b1-3)GlcNAc
# Summary of the method: as §1
# [9] = target: Fuc(a1-2)[GalNAc(b1-3)]Gal
# Summary of the method: as §1
# [10] = target: Gal(a1-3)Gal(b1-3)[Fuc(a1-4)]GlcNAc(b1-2)Man(a1-3)[Gal(a1-3)Gal(b1-3)[Fuc(a1-4)]GlcNAc(b1-2)Man(a1-6)]Man(b1-4)GlcNAc(b1-4)GlcNAc
# Summary of the method: as §1
# [11] = target: Gal(a1-4)GlcNAc
# Summary of the method: as §1
# [12] = target: Gal(b1-2)Gal
# Summary of the method: as §1
# [13] = target: Gal(b1-3)Gal
# Summary of the method: as §1
# [14] = target: Gal(b1-3)GalNAc
# Summary of the method: as §1
# [15] = target: Gal(b1-3)GalNAc(b1-3)Gal
# Summary of the method: as §1
# [16] = target: Gal(b1-3)GalNAc(b1-4)Gal(b1-4)Glc
# Summary of the method: as §1
# [17] = target: Gal(b1-3)GlcNAc
# Summary of the method: as §1
# [18] = target: Gal(b1-3)GlcNAc(b1-2)Man(a1-3)[Gal(b1-3)GlcNAc(b1-2)Man(a1-6)]Man(b1-4)GlcNAc(b1-4)GlcNAc
# Summary of the method: as §1
# [19] = target: Gal(b1-3)GlcNAc(b1-3)Gal(b1-4)Glc
# Summary of the method: as §1
# [20] = target: Gal(b1-3)GlcNAc(b1-3)Gal(b1-4)GlcNAc(b1-2)[Gal(b1-3)GlcNAc(b1-3)Gal(b1-4)GlcNAc(b1-6)]Man(a1-6)[Gal(b1-3)GlcNAc(b1-3)Gal(b1-4)GlcNAc(b1-2)Man(a1-3)]Man(b1-4)GlcNAc(b1-4)[Fuc(a1-6)]GlcNAc
# Summary of the method: as §1
# [21] = target: Gal(b1-3)[Neu5Ac(a2-6)]GalNAc
# Summary of the method: as §1
# [22] = target: Gal(b1-4)GlcNAc(b1-2)Man(a1-3)Man(b1-4)GlcNAc(b1-4)GlcNAc
# Summary of the method: as §1
# [23] = target: Gal(b1-4)GlcNAc(b1-2)Man(a1-3)[GlcNAc(b1-2)Man(a1-6)]Man(b1-4)GlcNAc(b1-4)GlcNAc
# Summary of the method: as §1
# [24] = target: Gal(b1-4)GlcNAc(b1-2)[Gal(b1-4)GlcNAc(b1-4)]Man(a1-3)[GlcNAc(b1-4)][Gal(b1-4)GlcNAc(b1-2)[Gal(b1-4)GlcNAc(b1-6)]Man(a1-6)]Man(b1-4)GlcNAc(b1-4)GlcNAc
# Summary of the method: as §1
# [25] = target: Gal(b1-4)GlcNAc(b1-3)Gal(b1-4)GlcNAc(b1-2)[Gal(b1-4)GlcNAc(b1-3)Gal(b1-4)GlcNAc(b1-6)]Man(a1-6)[Gal(b1-4)GlcNAc(b1-3)Gal(b1-4)GlcNAc(b1-2)Man(a1-3)]Man(b1-4)GlcNAc(b1-4)GlcNAc
# Summary of the method: as §1
# [26] = target: Gal(b1-4)GlcNAc(b1-3)Gal(b1-4)GlcNAc(b1-3)Gal(b1-4)GlcNAc(b1-2)Man(a1-3)[Gal(b1-4)GlcNAc(b1-3)Gal(b1-4)GlcNAc(b1-3)Gal(b1-4)GlcNAc(b1-2)Man(a1-6)]Man(b1-4)GlcNAc(b1-4)GlcNAc
# Summary of the method: as §1
# [27] = target: Gal(b1-4)GlcNAc(b1-3)Gal(b1-4)GlcNAc(b1-3)Gal(b1-4)GlcNAc(b1-2)[Gal(b1-4)GlcNAc(b1-3)Gal(b1-4)GlcNAc(b1-3)Gal(b1-4)GlcNAc(b1-6)]Man(a1-6)[Gal(b1-4)GlcNAc(b1-3)Gal(b1-4)GlcNAc(b1-3)Gal(b1-4)GlcNAc(b1-2)Man(a1-3)]Man(b1-4)GlcNAc(b1-4)[Fuc(a1-6)]GlcNAc
# Summary of the method: as §1
# [28] = target: Gal(b1-4)GlcNAc(b1-6)GalNAc
# Summary of the method: as §1
# [29] = target: Gal3S6S(b1-4)GlcNAc
# Summary of the method: as §1
# [30] = target: Gal4S6S(b1-4)GlcNAc
# Summary of the method: as §1
# [31] = target: GalNAc(b1-4)GlcNAc
# Summary of the method: as §1
# [32] = target: Glc(a1-6)Glc(a1-6)Glc
# Summary of the method: as §1
# [33] = target: GlcNAc(a1-4)Gal(b1-3)GlcNAc
# Summary of the method: as §1
# [34] = target: GlcNAc(a1-4)Gal(b1-4)GlcNAc(b1-3)Gal(b1-4)Glc
# Summary of the method: as §1
# [35] = target: GlcNAc(a1-4)Gal(b1-4)GlcNAc(b1-3)Gal(b1-4)GlcNAc
# Summary of the method: as §1
# [36] = target: GlcNAc(b1-3)Gal(b1-4)GlcNAc(b1-3)GalNAc
# Summary of the method: as §1
# [37] = target: Man(a1-3)[Man(a1-6)]Man(b1-4)GlcNAc(b1-4)GlcNAc
# Summary of the method: as §1
# [38] = target: Man(a1-3)[Man(a1-6)]Man(b1-4)GlcNAc(b1-4)[Fuc(a1-6)]GlcNAc
# Summary of the method: as §1
# [39] = target: Neu5Ac(a2-3)Gal(b1-3)GlcNAc
# Summary of the method: as §1
# [40] = target: Neu5Ac(a2-3)Gal(b1-3)[Neu5Ac(a2-6)]GalNAc
# Summary of the method: as §1
# [41] = target: Neu5Ac(a2-3)Gal(b1-4)Glc
# Summary of the method: as §1
# [42] = target: Neu5Ac(a2-3)Gal6S(b1-4)[Fuc(a1-3)]GlcNAc
# Summary of the method: as §1
# [43] = target: Neu5Ac(a2-3)[GalNAc(b1-4)]Gal(b1-4)Glc
# Summary of the method: as §1
# [44] = target: Neu5Ac(a2-6)Gal(b1-4)GlcNAc(b1-2)Man
# Summary of the method: as §1
# [45] = target: Neu5Ac(a2-6)Gal(b1-4)GlcNAc(b1-2)Man(a1-6)[GlcNAc(b1-2)Man(a1-3)]Man(b1-4)GlcNAc(b1-4)GlcNAc
# Summary of the method: as §1
# [46] = target: Neu5Ac(a2-6)GlcNAc(b1-4)GlcNAc
# Summary of the method: as §1
# [47] = target: Neu5Gc(a2-3)Gal(b1-3)GlcNAc
# Summary of the method: as §1
# [48] = target: Neu5Gc(a2-3)Gal(b1-4)GlcNAc(b1-3)Gal(b1-4)GlcNAc(b1-2)Man(a1-3)[Neu5Gc(a2-3)Gal(b1-4)GlcNAc(b1-3)Gal(b1-4)GlcNAc(b1-2)Man(a1-6)]Man(b1-4)GlcNAc(b1-4)GlcNAc
# Summary of the method: as §1
binder,measurement,setting,value
B1,glycan array binding signal (z-score),[1],-1.15
same,glycan array binding signal (z-score),[2],-0.39
same,glycan array binding signal (z-score),[3],-0.72
same,glycan array binding signal (z-score),[4],-0.667
same,glycan array binding signal (z-score),[5],-0.351
same,glycan array binding signal (z-score),[6],1.81
same,glycan array binding signal (z-score),[7],-0.881
same,glycan array binding signal (z-score),[8],-0.545
same,glycan array binding signal (z-score),[9],1.77
same,glycan array binding signal (z-score),[10],-0.029
same,glycan array binding signal (z-score),[11],-0.2
same,glycan array binding signal (z-score),[12],0.046
same,glycan array binding signal (z-score),[13],1.8
same,glycan array binding signal (z-score),[14],2.6
same,glycan array binding signal (z-score),[15],7.07
same,glycan array binding signal (z-score),[16],11.2
same,glycan array binding signal (z-score),[17],-0.318
same,glycan array binding signal (z-score),[18],-0.366
same,glycan array binding signal (z-score),[19],-0.852
same,glycan array binding signal (z-score),[20],2.11
same,glycan array binding signal (z-score),[21],2.79
same,glycan array binding signal (z-score),[22],-0.274
same,glycan array binding signal (z-score),[23],-0.054
same,glycan array binding signal (z-score),[24],0.051
same,glycan array binding signal (z-score),[25],-0.671
same,glycan array binding signal (z-score),[26],0.667
same,glycan array binding signal (z-score),[27],2.41
same,glycan array binding signal (z-score),[28],-0.068
same,glycan array binding signal (z-score),[29],1.73
same,glycan array binding signal (z-score),[30],0.289
same,glycan array binding signal (z-score),[31],-0.514
same,glycan array binding signal (z-score),[32],-1.11
same,glycan array binding signal (z-score),[33],1.83
same,glycan array binding signal (z-score),[34],-1.22
same,glycan array binding signal (z-score),[35],-0.664
same,glycan array binding signal (z-score),[36],2.14
same,glycan array binding signal (z-score),[37],-0.241
same,glycan array binding signal (z-score),[38],-0.543
same,glycan array binding signal (z-score),[39],0.214
same,glycan array binding signal (z-score),[40],-0.468
same,glycan array binding signal (z-score),[41],-1.01
same,glycan array binding signal (z-score),[42],-1.12
same,glycan array binding signal (z-score),[43],1.36
same,glycan array binding signal (z-score),[44],0.374
same,glycan array binding signal (z-score),[45],0.936
same,glycan array binding signal (z-score),[46],2.98
same,glycan array binding signal (z-score),[47],0.424
same,glycan array binding signal (z-score),[48],-0.663
